Screening data (PubChem)
Hits are enriched below; roughly 2.6% of the tested compounds scored in any of these assays.
Cruzain Triton = cruzain (T. cruzi) inhibition with detergent; AID 1478; Potency, µM, for the others: max response, negative = inhibition, most hits filed as inhibitors; P25779; purified cruzain, Z-FR-AMC fluorescence, 0.01% Triton; 0.43% of 200,000 active;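 also: plate controls were neutral wells for no effect and buffer without enzyme for full effect; nearly all actives have a fitted effect of over 40% in size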
Target sequence (P25779 123-467 limits assumed): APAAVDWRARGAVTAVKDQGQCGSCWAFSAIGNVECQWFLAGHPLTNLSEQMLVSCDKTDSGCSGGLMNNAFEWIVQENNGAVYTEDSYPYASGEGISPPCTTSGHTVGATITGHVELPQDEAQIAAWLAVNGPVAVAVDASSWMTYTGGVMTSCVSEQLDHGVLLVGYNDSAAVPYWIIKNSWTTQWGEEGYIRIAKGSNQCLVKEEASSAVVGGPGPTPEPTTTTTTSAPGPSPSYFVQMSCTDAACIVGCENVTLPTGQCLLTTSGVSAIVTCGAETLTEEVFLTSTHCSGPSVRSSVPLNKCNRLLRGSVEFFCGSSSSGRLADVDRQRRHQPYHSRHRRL
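Cruzain (1.5 nM) preincubated 15 min at RT with compound in 100 mM sodium acetate pH 5.5, 5 mM DTT, 0.01% Triton X-100. Reaction started with 2 uM Z-FR-AMC; AMC fluorescence (ex 360/em 450 nm) change over 60 s gave rate.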
Cruzain inh noDet = blocks cruzain activity in detergent-free assay; P25779; purified cruzain, Z-FR-AMC fluorescence, no detergent; Potency, µM, inactives show max response, negative = inhibition, usual class: inhibitors; 2.3% of 200,000 active; AID 1476;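 also: plate controls were enzyme without inhibitor for no effect and buffer without enzyme for full effect; nearly all actives have a fitted effect of over 40% in size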
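Purified cruzain at 1.5 nM, pre-incubated 15 min with compound at room temperature in 100 mM sodium acetate pH 5.5, 5 mM DTT, 0.00005% Triton X-100. Reaction started with 2 uM Z-FR-AMC; AMC fluorescence increase over 60 s gives rate.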
Starred values were filed as active, the others as inactive; ! = a repeat was not active. Calls follow the shape of the dose curve; as a rule, active = well fitted curve in the direction sought with a large enough effect; inconclusive = small, poorly fitted or top-dose-only effect, or another doubt; inactive = no such curve, though single readings can be large; an effect the other way counts as inactive or inconclusive. Potency is read from the fitted curve at half-maximal effect.

What do the screens show for `Cc1ccsc1CN(C(=O)COc1cccc(C)c1C)C1CCS(=O)(=O)C1` (stereo unspecified)?
Cruzain Triton: -4.8%; Cruzain inh noDet: 15.8%

What do the screens show for `CCOC(=O)C1CCN(Cc2ccc(O)c3ncccc23)CC1`?
Cruzain Triton: -10.4%; Cruzain inh noDet: -10.8%

Results for CCOc1ccc(C(=O)c2cnc3ccc(Cl)cc3c2S(=O)(=O)c2ccc(C)cc2)cc1 ?
Cruzain Triton: -0.1%; Cruzain inh noDet: 11.3%

How did Cc1cccc2sc(NNC(=O)c3ccc(S(=O)(=O)N4CCc5ccccc5C4)cc3)nc12 do in these assays?
Cruzain Triton: 11.8%; Cruzain inh noDet: 7.94µM*

How did Cc1sc2ncnc(SCC(=O)NCC(C)C)c2c1C do in these assays?
Cruzain Triton: -10.9%; Cruzain inh noDet: -4.9%

How did COc1ccc(C2C(C#N)=C(N)N(c3cccnc3)C3=C2C(=O)CCC3)cc1Cn1cc([N+](=O)[O-])cn1 (stereo unspecified) do in these assays?
Cruzain Triton: -3.0%; Cruzain inh noDet: -11.6%

How did O=C(NCc1cccc(Cl)c1)c1cc2ccc3cccnc3c2[nH]1 do in these assays?
Cruzain Triton: -6.0%; Cruzain inh noDet: -20.0%

Results for COc1ccc(NS(=O)(=O)c2cc(C)ccc2OC)cc1OC ?
Cruzain Triton: -1.9%; Cruzain inh noDet: 3.7%

Results for COCc1cc(C)nc(NCCc2ccccc2)c1C#N ?
Cruzain Triton: -5.1%; Cruzain inh noDet: inconclusive

How did Cc1ccccc1CN1c2ccccc2-c2nc(SCC(=O)Nc3cc(F)ccc3F)ncc2S1(=O)=O do in these assays?
Cruzain Triton: 0.6%; Cruzain inh noDet: -1.7%

Results for CC(/C=C/c1ccc(OCc2ccccc2)cc1)=N\O ?
Cruzain Triton: -2.6%; Cruzain inh noDet: inconclusive

Results for C=CCSc1nc2ccccc2n1S(=O)(=O)c1ccc(C)cc1 ?
Cruzain Triton: -7.0%; Cruzain inh noDet: -8.7%

How did Cc1onc(C(=O)N2CCN(Cc3ccccc3)CC2)c1[N+](=O)[O-] do in these assays?
Cruzain Triton: 2.6%; Cruzain inh noDet: -11.4%

What do the screens show for `CCOC(=O)C1=C(CSCC(=O)OC)NC(=O)NC1c1cc(C)ccc1C` (stereo unspecified)?
Cruzain Triton: 4.9%; Cruzain inh noDet: -5.5%

How did COCCCn1c(=N)c(C(=O)NC2CCCC2)cc2c(=O)n3cccc(C)c3nc21 do in these assays?
Cruzain Triton: -10.0%; Cruzain inh noDet: inconclusive

Results for Cc1nnc(NC(=O)CSc2ncnc3scc(-c4ccccc4)c23)s1 ?
Cruzain Triton: 1.3%; Cruzain inh noDet: -25.6%

What do the screens show for `CCCn1c(=N)c(C(=O)NCc2cccnc2)cc2c(=O)n3cccc(C)c3nc21`?
Cruzain Triton: -1.9%; Cruzain inh noDet: 2.8%

How did COc1ccc(NC(=O)/C(=C\c2ccc(OS(=O)(=O)c3ccc(C)cc3)cc2)NC(=O)c2ccccc2)cc1 do in these assays?
Cruzain Triton: 2.6%; Cruzain inh noDet: 7.94µM*

Results for CNc1nc(-c2ccccc2)nc(-c2ccccc2)c1C#N ?
Cruzain Triton: -2.0%; Cruzain inh noDet: 7.94µM*

How did COCCNc1nnc(SCC(=O)Nc2sc3c(c2C(=O)c2ccccc2)CCCC3)s1 do in these assays?
Cruzain Triton: -4.0%; Cruzain inh noDet: 17.9%

Results for C=C(C)Cn1c(CCCNC(=O)CC)nc2ccccc21 ?
Cruzain Triton: -0.3%; Cruzain inh noDet: 5.8%

How did CC(C)(C)c1ccc(CN(Cc2ccccc2)C(c2ccccn2)c2nnnn2C(C)(C)C)cc1 (stereo unspecified) do in these assays?
Cruzain Triton: 0.9%; Cruzain inh noDet: -2.6%

What do the screens show for `CCOc1ccc(NC(=O)/C(C#N)=C/c2ccc(N3CCCC3)c(C)c2)cc1`?
Cruzain Triton: -7.0%; Cruzain inh noDet: 10µM*

What do the screens show for `CCc1nc2c(c(=O)c3ccccc3n2C)c(=O)n1-c1ccc(F)cc1`?
Cruzain Triton: -0.6%; Cruzain inh noDet: -4.2%

Results for CCOc1cc(C2C(C(=O)OC)=C(C)NC3=C2C(=O)c2ccccc23)ccc1OC (stereo unspecified) ?
Cruzain Triton: -8.5%; Cruzain inh noDet: inconclusive

What do the screens show for `CC1=NN(c2nc(-c3ccc(C)cc3)cs2)C(=O)C1N=Nc1cccc(C)c1` (stereo unspecified)?
Cruzain Triton: -5.3%; Cruzain inh noDet: 12.6µM*

How did CCCC(c1c(C)n(C)n(-c2ccccc2)c1=O)c1c(C)n(C)n(-c2ccccc2)c1=O do in these assays?
Cruzain Triton: -1.0%; Cruzain inh noDet: -8.0%

Results for COC(=O)CC1SC(=O)NC1=Nc1ccc(O)cc1 (stereo unspecified) ?
Cruzain Triton: 0.8%; Cruzain inh noDet: -7.7%

Results for Cc1ccc(S(=O)(=O)c2nnn(-c3ccc(F)c(Cl)c3)c2N)cc1 ?
Cruzain Triton: 0.4%; Cruzain inh noDet: -10.1%

Results for CCCSc1nc2c(cnn2-c2ccc(Cl)cc2)c(=O)[nH]1 ?
Cruzain Triton: -0.4%; Cruzain inh noDet: 10µM*

What do the screens show for `Cc1cccc(C)c1NC(=O)NCCCN1CCN(c2ccccc2)CC1`?
Cruzain Triton: 0.7%; Cruzain inh noDet: 2.3%

How did Cc1ccc(OCCCn2c(CCNC(=O)C3CCCCC3)nc3ccccc32)c(C)c1 do in these assays?
Cruzain Triton: 2.51µM*; Cruzain inh noDet: -2.7%

How did Cc1ccccc1NCC(=O)N/N=C/c1c(C)c(C(=O)c2ccc(Cl)cc2)n2ccccc12 do in these assays?
Cruzain Triton: -9.3%; Cruzain inh noDet: 7.94µM*

How did CC1=C(C(=O)N2CCN(c3ccccc3)CC2)C2(CCCCC2)OC1=O do in these assays?
Cruzain Triton: 0.0%; Cruzain inh noDet: 7.5%

What do the screens show for `N/C(=N\OC(=O)COc1ccc(Br)cc1)c1cccnc1`?
Cruzain Triton: -3.1%; Cruzain inh noDet: 7.6%

How did Cc1ccc(NC(=O)CSc2nc(-c3ccc(C(C)(C)C)cc3)nc3cc(=O)[nH]n23)cc1C do in these assays?
Cruzain Triton: -0.7%; Cruzain inh noDet: 3.98µM*

What do the screens show for `O=C1OCCN1C(=O)[C@H]1[C@H](c2ccc(F)cc2)C(c2cccc(Cl)c2)=NN1c1ccc(Br)cc1`?
Cruzain Triton: -2.4%; Cruzain inh noDet: 15.8µM*

How did Cc1ccc(S(=O)(=O)NC(CC(=O)n2nc(C)cc2C)c2ccccc2)cc1 (stereo unspecified) do in these assays?
Cruzain Triton: -8.7%; Cruzain inh noDet: 4.8%

Results for CCOc1ccc(C2c3[nH]c4ccccc4c3CCN2C(=O)CSCc2ccc(F)cc2)cc1 (stereo unspecified) ?
Cruzain Triton: 2.2%; Cruzain inh noDet: 10µM*

Results for O=[N+]([O-])c1ccc(N2CCN(S(=O)(=O)c3ccc4ccccc4c3)CC2)cc1NCC1CCCO1 (stereo unspecified) ?
Cruzain Triton: 1.4%; Cruzain inh noDet: 15.8µM*

Results for O=C(NC(=S)Nc1ccc(NC(=O)c2cccs2)cc1)c1cc2ccccc2o1 ?
Cruzain Triton: -11.7%; Cruzain inh noDet: inconclusive

How did Cc1cccc(C(=O)Nc2ccc(-c3nc4cc(C(C)C)ccc4o3)cc2)c1 do in these assays?
Cruzain Triton: -1.9%; Cruzain inh noDet: -12.6%

What do the screens show for `Cc1ccc2c(c1)CN1CN2Cc2cc(C)ccc21`?
Cruzain Triton: 1.8%; Cruzain inh noDet: 7.3%

Results for Cc1ccccc1NC(=O)Cn1c(=O)n(Cc2ccccc2)c(=O)c2sc3ccccc3c21 ?
Cruzain Triton: -1.2%; Cruzain inh noDet: 1.0%

How did Cc1ccc(C(C)C)c(OCCSc2nc(-c3cccs3)nc3cc(=O)[nH]n23)c1 do in these assays?
Cruzain Triton: 0.6%; Cruzain inh noDet: 7.94µM*

What do the screens show for `C/C(=N/NC(=O)CSCc1ccc(Cl)cc1)c1cccc(NC(=O)c2ccccc2)c1`?
Cruzain Triton: -3.7%; Cruzain inh noDet: inconclusive

How did COc1ccc(OC)c(C(=O)COC(=O)CNC(=O)c2ccccc2)c1 do in these assays?
Cruzain Triton: 14.1µM*; Cruzain inh noDet: 12.6µM*

How did O=S1(=O)C=CC(N2CCOCC2)C1 (stereo unspecified) do in these assays?
Cruzain Triton: -0.9%; Cruzain inh noDet: -3.6%

How did Cc1ccccc1C(=O)NC(=S)Nc1sc2c(c1C#N)CCCC2 do in these assays?
Cruzain Triton: -3.5%; Cruzain inh noDet: inconclusive
